Source: PubChem BioAssay (National Center for Advancing Translational Sciences (NCATS))
HP1b binding inh: inhibitors of HP1-beta chromodomain binding to methylated histone tails. AlphaScreen HP1-beta / biotin-H3K9me3 peptide binding. AID 540317. Potency, µM (titrated, usually from 114 µM), inactives show top-dose activity change, negative = inhibition, most hits filed as inhibitors. P83916. hit rate 0.56% among 390,000; note: nearly all actives have a fitted effect of over 70% in size
Target sequence (P83916 whole entry, looked up): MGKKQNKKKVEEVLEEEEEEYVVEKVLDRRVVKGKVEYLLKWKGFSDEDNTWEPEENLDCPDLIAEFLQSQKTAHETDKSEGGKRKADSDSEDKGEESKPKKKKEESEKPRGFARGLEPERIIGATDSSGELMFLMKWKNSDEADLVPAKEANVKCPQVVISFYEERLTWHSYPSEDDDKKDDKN
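AlphaScreen: HP1-beta (50 nM) preformed 30 min with biotin-H3(1-18)K9me3 peptide (50 nM) in PBS pH 7.4, 0.01% Tween-20. Compound added for 30 min at RT, then streptavidin donor/nickel chelate acceptor beads (10 ug/mL) for 30 min.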
JMJD2A Tudor: blocks the human JMJD2A Tudor domain; O75164; AlphaScreen JMJD2A-Tudor / H3K4me3 peptide binding; Potency, µM (top dose mostly 114 µM), inactives show top-dose activity change, negative = inhibition, hits mostly inhibitors; hit rate 4.4% among 390,000; AID 504339; note: % is set by controls: 0 for no effect and ±100 for the full control effect; nearly all actives have a fitted effect of over 50% in size
PLK1 PBD inh: inhibitors of human PLK1 polo-box domain binding | Plk1 PBD binding of FITC phosphopeptide, fluorescence polarization | Potency, µM, for inactives: max response, negative = inhibition, most hits filed as inhibitors | hit rate 2.8% among 360,000; note: series mostly up to about 57 µM; % is set by controls: 0 for no effect and ±100 for the full control effect; nearly all actives have a fitted effect of over 65% in size
BAZ2B inh: inhibitors of human BAZ2B bromodomain; Potency, µM (doses to about 114 µM), without a hit: at the highest dose activity change, negative = inhibition, most hits filed as inhibitors; AlphaScreen BAZ2B-H3K14Ac peptide displacement; Q9UIF8; hit rate 4.4% among 360,000; note: % is set by controls: 0 for no effect and ±100 for the full control effect; nearly all actives have a fitted effect of over 60% in size
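AlphaScreen displacement of biotin-H3(5-23)K14Ac peptide (50 nM final) from BAZ2B (50 nM final) in PBS pH 7.4, 0.01% Tween-20; complex preformed 30 min RT, then compounds (top 110 uM) 30 min RT, beads 20 min dark.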
G9a block: G9a (human) methyltransferase inhibition; AID 504332; G9a H3K9 monomethylation, AlphaScreen, 2 h; hit rate 8.8% among 350,000; Potency, µM (doses to about 102 µM), without a hit: at the highest dose activity, negative = inhibition, actives largely listed as inhibitors; note: % is set by controls: 0 for no effect and ±100 for the full control effect; nearly all actives have a fitted effect of over 75% in size
Target sequence (Q96KQ7 913-1193 limits assumed): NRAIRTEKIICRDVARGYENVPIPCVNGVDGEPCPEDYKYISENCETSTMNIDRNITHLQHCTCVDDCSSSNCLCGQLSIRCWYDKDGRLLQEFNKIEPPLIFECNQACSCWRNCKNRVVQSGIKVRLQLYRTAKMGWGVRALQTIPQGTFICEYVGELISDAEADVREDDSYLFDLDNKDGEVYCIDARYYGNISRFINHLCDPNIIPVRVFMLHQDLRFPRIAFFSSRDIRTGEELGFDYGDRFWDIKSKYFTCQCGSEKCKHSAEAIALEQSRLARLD
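G9a (20 nM) preincubated 15 min RT with compounds, then 500 nM biotinylated H3K9 peptide and 20 uM SAM added; 2 h RT reaction. Monomethyl-H3K9 product detected by AlphaScreen with anti-H3K9me1 antibody, streptavidin donor and anti-rabbit IgG acceptor beads.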
Sfp inh: blocks B. subtilis Sfp PPTase activity | Biochemical Sfp PPTase activity, qHTS | Potency, µM, for inactives: largest response in the series, negative = inhibition, most hits filed as inhibitors | hit rate 3.5% among 310,000 | AID 1490;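 note: the enzyme is Sfp with the accession as filed and its product quenches rhodamine fluorescence; 0% = enzyme reaction without inhibitor and -100% = no enzyme wells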
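Buffer: 50 mM Hepes-Na pH 7.6, 10 mM MgCl2, 0.01% Nonidet P-40, 0.01% BSA. Enzyme 15 nM, pre-exposed to compound 15 min; substrates then added and fluorescence change tracked over 30 min.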
Active calls of the source: *; ? = inconclusive; . = no result given; ! = a repeat was not active; [ ] = another dose, or the depositor's remark. Shown are actives, neighbours in structure and some others; about 12% of the full set was active somewhere. Calls come from the whole dose curve; as a rule, active = well fitted curve in the direction sought with a large enough effect; inconclusive = small, poorly fitted or top-dose-only effect, or another doubt; inactive = no such curve, though single readings can be large; an effect the other way counts as inactive or inconclusive. Potency is the fitted concentration of half-maximal effect.

SMILES	HP1b binding inh	JMJD2A Tudor	PLK1 PBD inh	BAZ2B inh	G9a block	Sfp inh
CCOC(=O)C1=CC[C@@H](c2ccccc2)N(S(=O)(=O)c2ccc(C)cc2)[C@@H]1C#N	.	.	15µM*	.	.	.
O=C1CCCCC1Sc1nnc(Cc2cccs2)n1CCc1ccccc1 (stereo unspecified)	-23.3%	79.4µM*	?	-7.9%	-25.0%[59 µM]	-13.5%
COC(=O)N/N=C/c1sc(N2CCCCC2)nc1-c1cccs1	16.4%	?	-0.5%	?	50.1µM*	22.4µM*
Cc1ccc(-c2nn(CCC(=O)NN3CCOCC3)c(=O)c3ccccc23)cc1	41.0%	-4.7%	-1.5%	-15.4%	-1.0%	4.7%
Cc1cn2c(=O)cc(COc3cccc(NC(=O)c4ccccc4Cl)c3)nc2s1	23.9%	-9.9%	.	-19.3%	-17.1%[59 µM]	.
COc1ccc(-n2c(CCC(=O)O)ccc2-c2ccccc2)c(OC)c1	26.9%	?	.	?	8.91µM*	.
CCN1CCOC(CC(=O)Nc2cccc([N+](=O)[O-])c2)C1=O (stereo unspecified)	16.1%	-1.8%	-9.2%	-29.5%	7.94µM*	?
CCCSc1nnc(CSc2nc(C)cc(C)n2)n1C	0.8%	56.2µM*	21.2µM*	-0.3%	-5.8%	14.1%
COC(=O)[C@@]1(C)[C@H]2C(=O)N(C)C(=O)[C@H]2[C@H]2CN=C(SC)N21	84.6%	-18.8%	-2.1%	.	.	.
CC(C)CCNC(=O)c1ccc2c(c1)nc1n2CCCCC1	33.2%[57 µM]	-17.9%	.	1.5%	-13.6%[59 µM]	.
Cc1cccc(CNc2ncncc2-c2ccccc2CN(C)C)c1	.	.	.	.	25.3%[0.501 µM]	10.1%
CC(=O)Nc1cccc(/C(C)=N/NS(=O)(=O)c2ccc(C)cc2)c1	25.7%	-13.5%[11.4 µM]	-8.3%	-6.9%	50.1µM*	-3.9%
C/C(=N/NS(=O)(=O)c1ccc(C)cc1)c1c[nH]c2ccccc12	30.1%	-17.8%	4.4%	-17.1%	25.1µM*	-13.2%
CCN(CC)c1ccc(NC(=O)C2CCCN(S(=O)(=O)c3cccnc3)C2)c(C)c1 (stereo unspecified)	-7.5%	?	-25.7%	-32.0%	20µM*	-0.3%
[O-][n+]1cccc2c(Br)cc(Br)c(O)c21	8.1%	-27.1%	?	.	50.1µM*	-19.8%
COc1cccc(N(C(=O)c2ccco2)C(C(=O)NC2CCCC2)c2ccc(N(C)C)cc2)c1 (stereo unspecified)	?	?	-1.4%	?	?	2.9%
O=C(O)CN1C(=O)/C(=C\c2cc(Br)ccc2OCc2ccc(Cl)cc2Cl)SC1=S	?	20µM*	11.9µM*	25.1µM*	40.0%[0.501 µM]	?
CSc1ccc(C(=O)NCC(=O)O)cc1[N+](=O)[O-]	-9.8%	-5.1%[11.4 µM]	26.7µM*	-10.9%	-29.9%	30.1%
c1ccc(CNc2ccc3ccccc3n2)nc1	7.7%	8.91µM*	-2.9%	-5.1%	11.4%	-2.7%
O=C1Cc2ccccc2C(=O)N1c1ccc(F)cc1Cl	20.3%	-23.3%	-22.0%	-12.5%	50.1µM*	-3.6%
COc1ccc(NC(=O)CNc2cc(S(=O)(=O)N3CCOCC3)ccc2NCC2CCCO2)cc1 (stereo unspecified)	20.8%	-33.3%	-16.0%	.	6.31µM*	6.5%
C=C(C)C(=O)Nc1cccc(C2=NOC3(C2)C[C@@H](C(N)=O)N(C(=O)CC(c2ccccc2)c2ccccc2)C3)c1 (stereo partly specified)	20µM*	20µM*	?	12.6µM*	?	0.8%
Cc1cc(C(=O)Nc2sc3c(c2C#N)CCC3)no1	1.1%	-33.5%	?	-31.2%	?	6.5%
Cc1ccc(NS(=O)(=O)c2ccccc2)c(C)c1	12.0%	50.1µM*	.	.	.	.
Cc1ccc(C(=O)OCc2cc(=O)n3nc(CC(C)C)sc3n2)cc1	-5.8%	-7.7%	.	-1.7%	1.0%[59 µM]	.
SMILES	HP1b binding inh	JMJD2A Tudor	PLK1 PBD inh	BAZ2B inh	G9a block	Sfp inh
CNC(=S)N1N=C(c2ccc(Br)cc2)CC1c1ccc(OC)cc1 (stereo unspecified)	?	2.51µM*	-4.7%	-34.0%	2.51µM*	44.7µM*
S=c1[nH]nc(COc2ccccc2)n1/N=C/c1cccc(Cl)c1Cl	-5.8%	?	?	-18.6%	?	-1.9%
COc1ccc(/C=c2\s/c(=C\C(=O)C(C)(C)C)[nH]c2=O)cc1O	20.2%	-27.0%	-3.7%	?	.	-10.3%
O=C(CCn1c(=O)c2sccc2n(Cc2ccccc2F)c1=O)NCc1ccc2c(c1)OCO2	10.4%	-13.7%	.	1.0%	-4.7%[59 µM]	.
N#C/C(=C\c1ccc(-c2ccccc2Cl)o1)C(=O)Nc1nc2ccccc2s1	14.3%	-31.8%	-21.5%	-0.5%	9.6%[59 µM]	13.1%
Cc1cccc(OCC(=O)Nc2ccccc2N2CCCCC2)c1	191.1%	66.9%	0.9%	52.1%	54.2%[59 µM]	1.0%
CSC1=C(C#N)C2(CCCCC2)C(C(=O)Nc2ccccc2)=C(C)N1	17.6%	-27.4%	-8.1%	.	.	.
CCOC(=O)c1cccc(NC(=O)CN2C(=O)c3ccccc3Sc3ncccc32)c1	31.2%	-16.8%	.	-25.8%	-1.1%[59 µM]	.
CC(C)c1nnc(NC(=O)c2nc(S(=O)(=O)Cc3ccc(F)cc3)ncc2Cl)s1	17.1%[57 µM]	?	-22.0%	-28.5%	8.91µM*	-26.1%
COc1ccc(-c2nc(CSCC(=O)NC3CCCc4ccccc43)c(C)o2)cc1OC (stereo unspecified)	14.7%	?	-12.8%	?	44.7µM*	-10.6%
COc1cccc(CNC(=O)CCc2c(C)c3cc4c(C)c(C)oc4cc3oc2=O)c1	10.4%	-24.2%	.	-6.9%	-7.4%[59 µM]	.
C=CCN(CC=C)C(=S)NC(=O)c1ccc(C)c(Br)c1	-5.5%	-31.2%	0.7%	?	3.2%[59 µM]	-9.3%
COc1ccc(N2CCN(C(=O)COC(=O)CCOc3cc(C)ccc3C)CC2)cc1	-35.6%	-9.6%	-3.7%	-26.3%	10µM*	.
N#Cc1c2n(c(=S)n(-c3ccccc3[N+](=O)[O-])c1=O)CCCCC2	-6.9%	?	-24.4%	.	39.8µM*	?
COCC(=O)n1nc(-c2ccccc2)nc1NCc1ccc(N(C)C)cc1	50.1µM*	35.5µM*	-4.2%	31.6µM*	-3.9%[12.7 µM]	5.5%
CCCN(CC(=O)Nc1ccccc1OC)C(=O)Cc1ccc2c(c1)CCC2	4.9%	-12.4%	21.2µM*	-3.7%	?	.
CC(=O)NC1C(=O)N(CCc2ccccc2)c2ccc(Br)cc21 (stereo unspecified)	23.6%	-22.2%	-6.0%	-3.1%	11.2µM*	-17.5%
Cc1ccc(NC(=O)CCC(=O)NNS(=O)(=O)c2ccccc2)c(C)c1	-6.4%	-21.9%[11.4 µM]	6.7µM*	-4.2%[57.1 µM]	50.1µM*	11.6%
Cc1ccc(Sc2ccc(C(=O)N(C)C)cc2[N+](=O)[O-])cc1	3.9%	-35.7%	-4.9%	-37.3%	?	-5.4%
Cc1cc(NC(=O)CSc2nnc(C3COc4ccccc4O3)o2)no1 (stereo unspecified)	8.3%	-10.8%	-26.2%	50.1µM*	?	-1.2%
CC(=O)Nc1ccc(S(=O)(=O)Oc2cccc(/C=C3\SC(N)=NC3=O)c2)cc1	-0.8%	25.1µM*	4.23µM*	-31.1%	-1.2%[59 µM]	-8.9%
